Measured values: the supplement of paper PMC10981050
Values joined by “and” are separate entries in the source; they are usually repeats but may differ in a detail not shown here. Equal values may be shown once. Where a name gives a salt, the structure may show the parent alone.

Experiments:
Test in all cases: cell viability relative to vehicle control; higher = less cytotoxic
Details in all cases: 10 µM
[1] = tested on: K562
In short: (§1)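 CRISPR-edited mutant clones and isogenic wild-type clones from four leukaemia lines were screened against Selleck bioactive, kinase and epigenetic probe libraries, with identity-inconsistent compounds excluded. Each compound was acoustically dispensed at a single 10 µM dose into 384-well plates holding 2000 cells in 50 µL medium per well. After 48 h the supernatant was removed and CellTiter-Glo luminescence was read. Viability was expressed as percent of the on-plate vehicle control and analysed in Genedata Screener.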

[2] = tested on: MARIMO
In short: as §1

[3] = tested on: MOLM14
In short: as §1

[4] = tested on: OCI-AML2
In short: as §1

| SMILES | cell viability ([1]; SRSF2 genotype: SRSF2 P95H/wt) | cell viability ([1]; SRSF2 genotype: SRSF2 wt/wt) [%] | cell viability ([2]; SRSF2 genotype: SRSF2 P95H/wt) [%] | cell viability ([2]; SRSF2 genotype: SRSF2 wt/wt) [%] | cell viability ([3]; SRSF2 genotype: SRSF2 P95H/wt) [%] | cell viability ([3]; SRSF2 genotype: SRSF2 wt/wt) [%] | cell viability ([4]; SRSF2 genotype: P95H/wt) [%] | cell viability ([4]; SRSF2 genotype: wt/wt) [%] |
| --- | --- | --- | --- | --- | --- | --- | --- | --- |
| COCCc1ccc(OCC(O)CNC(C)C)cc1 (stereo unspecified) [Metroprolol succinate] | 103% and 108% | 105 | 100 | 110 | 99.5 | 107 | 113 | 108 |
| CN1CCN(c2c(F)cc3c(=O)c(C(=O)O)cn4c3c2OCN4C)CC1 [Marbofloxacin] | 100% and 108% | 105 | 102 | 109 | 103 | 100 | 104 | 110 |
| CC(C)(F)C[C@H](N[C@@H](c1ccc(-c2ccc(S(C)(=O)=O)cc2)cc1)C(F)(F)F)C(=O)NC1(C#N)CC1 [Odanacatib (MK 0822)] | 98.7% and 103% | 93.4 | 94.5 | 102 | 104 | 104 | 101 | 102 |
| NCCCC[C@@H]1NC(=O)[C@@H](Cc2ccccc2)NC(=O)[C@H](CC(=O)O)NC(=O)CNC(=O)[C@H](CCCN=C(N)N)NC1=O [Cyclo (-RGDfK)] | 98.8% and 104% | 103 | 98.6 | 103 | 98.5 | 101 | 108 | 118 |
| COc1cc(-c2oc3cc(O)cc(O)c3c(=O)c2O[C@@H]2O[C@H](CO[C@@H]3O[C@@H](C)[C@H](O)[C@@H](O)[C@H]3O)[C@@H](O)[C@H](O)[C@H]2O)ccc1O [Narcissoside] | 108% and 102% | 106 | 102 | 103 | 107 | 105 | 103 | 109 |
| Cc1cc(Nc2cc(CN3CCOCC3)c3nc(C)c(Cc4ccc(Cl)cc4F)n3n2)n[nH]1 | 88.8% and 88% | 84 | 73.1 | 110 | 19.7 | 16.5 | 34.7 | 53 |
| CN1CCC(=C2c3ccccc3CC(=O)c3sccc32)CC1 [Ketotifen fumarate (Zaditor)] | 104% and 101% | 97.7 | 94.7 | 104 | 94.6 | 101 | 91 | 107 |
| Cc1nc2ccc(-n3ncc(C(=O)c4cc5ccccc5[nH]4)c3N)cc2[nH]1 | 73.6% and 86.9% | 76.5 | 90.6 | 103 | 41.2 | 47.5 | 42.6 | 43.7 |
| CO[C@@H]1[C@@H](OC(N)=O)[C@@H](O)[C@H](Oc2ccc3c(O)c(NC(=O)c4ccc(O)c(CC=C(C)C)c4)c(=O)oc3c2C)OC1(C)C [Novobiocin sodium (Albamycin)] | 103% and 87.6% | 82.6 | 91.6 | 92.9 | 93.6 | 89.7 | 91.4 | 94.4 |
| COc1cc(CO)cc(OC)c1O [4-Hydroxy-3,5-dimethoxybenzyl alcohol] | 106% and 98.2% | 100 | 102 | 107 | 99.7 | 102 | 108 | 105 |
| O=C(NC[C@H]1CN(c2ccc(N3CCOCC3=O)cc2)C(=O)O1)c1ccc(Cl)s1 [Rivaroxaban (Xarelto)] | 87.3% and 85.4% | 92.3 | 92.5 | 91.3 | 96.8 | 97.1 | 90.8 | 85.8 |
| CC(C)NCC(O)COc1ccc(CCOCC2CC2)cc1 (stereo unspecified) [Betaxolol hydrochloride (Betoptic)] | 97.5% and 96.6% | 94.3 | 103 | 107 | 99.5 | 99.7 | 91.2 | 99.6 |
| O=c1[nH]c(=O)n(C2CCCO2)cc1F (stereo unspecified) | 107% and 105% | 103 | 96.4 | 108 | 99.7 | 104 | 93.9 | 105 |
| O=c1cc(-c2ccccc2)oc2c1ccc1ccccc12 [alpha-Naphthoflavone] | 94.2% and 87.3% | 95.9 | 90.5 | 96.5 | 117 | 109 | 86.5 | 99.7 |
| Nc1nc(N)c2nc(-c3cccc(O)c3)cnc2n1 | 80.3% and 89.9% | 83.4 | 63.7 | 59.2 | 57.2 | 57.8 | 48.7 | 53.1 |
| CC1(C)CC[C@]2(C(=O)O[C@@H]3O[C@H](CO[C@@H]4O[C@H](CO)[C@@H](O)[C@H](O)[C@H]4O)[C@@H](O)[C@H](O)[C@H]3O)CC[C@]3(C)C(=CC[C@@H]4[C@@]5(C)CC[C@H](O[C@@H]6OC[C@H](O)[C@H](O)[C@H]6O)[C@@](C)(CO)[C@@H]5CC[C@]43C)[C@@H]2C1 [Akebia saponin D] | 107% and 101% | 103 | 105 | 113 | 103 | 108 | 96.4 | 106 |
| COc1ccc(/C=C/C(=O)C2(C(=O)/C=C/c3ccc(OC)c(OC)c3)CCCCC2)cc1OC | 5.82% and 13.9% | 10.6 | 2.25 | 2.73 | 0.4 | 0.31 | 0.35 | 0.43 |
| COc1cc(-c2coc3cc4c(c(OC)c3c2=O)OCO4)cc(OC)c1OC [Irisflorentin] | 93.9% and 96.7% | 93.6 | 89.8 | 96.8 | 96.8 | 97.9 | 81.6 | 90.9 |
| Cc1cc2c(F)c(Oc3ncnn4cc(OC[C@@H](C)O)c(C)c34)ccc2[nH]1 | 94.6% and 98.7% | 99.5 | 107 | 106 | 97.5 | 104 | 97.5 | 86.6 |
| O=C(O)CCNc1cc(N2CCc3ccccc3CC2)nc(-c2ccccn2)n1 | 108% and 104% | 99.5 | 102 | 107 | 108 | 107 | 106 | 111 |
| Cc1ccc2oc(=O)ccc2c1 [6-Methylcoumarin] | 99.5% and 87.8% | 91.3 | 97.3 | 98.6 | 95 | 101 | 91.1 | 107 |

| SMILES | cell viability ([1]; SRSF2 genotype: SRSF2 P95H/wt) | cell viability ([1]; SRSF2 genotype: SRSF2 wt/wt) [%] | cell viability ([2]; SRSF2 genotype: SRSF2 P95H/wt) [%] | cell viability ([2]; SRSF2 genotype: SRSF2 wt/wt) [%] | cell viability ([3]; SRSF2 genotype: SRSF2 P95H/wt) [%] | cell viability ([3]; SRSF2 genotype: SRSF2 wt/wt) [%] | cell viability ([4]; SRSF2 genotype: P95H/wt) [%] | cell viability ([4]; SRSF2 genotype: wt/wt) [%] |
| --- | --- | --- | --- | --- | --- | --- | --- | --- |
| C[S+](CC[C@H](N)C(=O)[O-])C[C@H]1O[C@@H](n2cnc3c(N)ncnc32)[C@H](O)[C@@H]1O (stereo partly specified) [Ademetionine] | 108% and 105% | 119 | 104 | 108 | 109 | 111 | 129 | 133 |
| CCOC(=O)NCCCC(=O)NCCc1ccccc1 | 102% and 97.9% | 98.8 | 105 | 109 | 100 | 105 | 108 | 106 |
| COC(=O)C1(C)CCC2(C(=O)O)CCC3(C)C(=CCC4C5(C)CC(O)C(O)C(C)(CO)C5CCC43C)C2C1 (stereo unspecified) [Phytolaccagenin] | 108% | 113 | 111 | 103 | 111 | 111 | 105 | 98.5 |
| Cc1ccc(C(=O)O)c(O)c1 [4-Methylsalicylic acid] | 107% and 102% | 103 | 108 | 111 | 99.7 | 109 | 99.3 | 95.5 |
| CN1CCN2c3ncccc3Cc3ccccc3C2C1 (stereo unspecified) [Mirtazapine (Remeron, Avanza)] | 101% and 92.3% | 88.7 | 93.2 | 96.8 | 92.3 | 97.4 | 95.9 | 96.5 |
| C=C[C@@H]1C[C@]1(NC(=O)[C@@H]1C[C@@H](Oc2ncc(OC)c3ccc(Cl)cc23)CN1C(=O)[C@@H](NC(=O)OC(C)(C)C)C(C)(C)C)C(=O)NS(=O)(=O)C1CC1 [Asunaprevir] | 88.6% and 75.8% | 78.8 | 103 | 109 | 96.3 | 97.9 | 108 | 110 |
| CCCCC[C@](C)(O)/C=C/[C@@H]1[C@@H](C/C=C\CCCC(=O)O)[C@@H](O)C[C@H]1O [Carboprost] | 110% and 101% | 102 | 97.5 | 91.1 | 78.8 | 99.7 | 90.3 | 90.1 |
| O=C(O)C=C(CC(=O)O)C(=O)O [cis-Aconitic acid] | 109% and 108% | 101 | 102 | 113 | 102 | 103 | 97.9 | 106 |
| Cc1cc(C)cc(NC(=O)Cc2ccc(OC(C)(C)C(=O)O)cc2)c1 [Efaproxiral sodium] | 102% and 99.1% | 99.9 | 109 | 119 | 110 | 103 | 106 | 116 |
| CCCCCCCCCCCC(=O)O [Lauric Acid] | 91.8% and 82.9% | 85.7 | 89.8 | 101 | 92.6 | 92.1 | 94.9 | 96.1 |
| CCC(=O)OCC(=O)[C@@]1(OC(=O)CC)[C@@H](C)C[C@H]2[C@@H]3CCC4=CC(=O)C=C[C@]4(C)[C@@]3(F)[C@@H](O)C[C@@]21C [Betamethasone Dipropionate (Diprolene)] | 96.7% and 103% | 98.8 | 106 | 109 | 94.5 | 96 | 113 | 120 |
| N[C@@H](Cc1cc(I)c(Oc2cc(I)c(O)c(I)c2)c(I)c1)C(=O)O [L-Thyroxine] | 87.7% and 96.4% | 101 | 106 | 114 | 98.8 | 106 | 102 | 114 |
| CC(C)(C)C(O)/C=C/c1ccc2c(c1)OCO2 (stereo unspecified) [Stiripentol] | 105% and 95.5% | 101 | 94.5 | 108 | 100 | 107 | 95.3 | 100 |
| CCOC(=O)Nc1cc(-c2ccc(C)c(NS(C)(=O)=O)c2)nn2c(C)nnc12 [Bromosporine] | 33.4% and 42% | 49.7 | 9.42 | 13.9 | 3.2 | 1.48 | 1.03 | 4.94 |
| C=C1C2CCC3C2C(C)(C)CCCC13C (single isomer, unassigned; (+)) [(+)-Longifolene] | 105% and 104% | 110 | 96.6 | 107 | 103 | 106 | 103 | 115 |
| O=S(=O)(O)c1ccc2cc(N=Nc3cc(S(=O)(=O)O)c4cccnc4c3O)ccc2c1 | 95.9% and 96.5% | 89 | 93.5 | 107 | 96.9 | 95.2 | 88.5 | 94.5 |
| O=c1cc(N2CCOCC2)oc2c(-c3ccc4c(c3)OCCO4)csc12 | 39.4% and 50.7% | 46.9 | 36.4 | 30.9 | 15.7 | 18.2 | 3.38 | 11.7 |
| C#CC[C@H](c1nc2cc(Cl)ccc2c(=O)n1Nc1ccccc1)N(CCCN)C(=O)c1cccc(Cl)c1F | 0.47% and 0.44% | 0.4 | 0.46 | 0.55 | 0.39 | 0.42 | 0.41 | 0.45 |
| CC(=O)Oc1ccccc1C(=O)O.CC(=O)Oc1ccccc1C(=O)O.NC(N)=O [Carbasalate Calcium] | 105% and 106% | 102 | 104 | 105 | 104 | 103 | 102 | 97.8 |
| Cn1nnc(-c2ccc(-c3ccc(N4C[C@H](CO)OC4=O)cc3F)cn2)n1 [Tedizolid] | 87.1% and 82.2% | 83.3 | 77.3 | 88.1 | 89.4 | 85.5 | 79.9 | 81.6 |
| CN(C)Cc1cccc(N=C(c2ccccc2)c2c(O)[nH]c3cc(C(N)=O)ccc23)c1 | 80.6% and 81.5% | 78.9 | 72.2 | 83.8 | 11 | 15.9 | 23.9 | 31.1 |
